Source: PubChem
SARS PLP yeast: qHTS of Yeast-based Assay for SARS-CoV PLP. Potency, µM (top dose mostly 32.9 µM), actives largely listed as activators. actives 0.19% (n = 330,000). S. cerevisiae expressing SARS-CoV PLpro, growth rescue; calls by dose curve; note: nearly all actives have a fitted effect of over 55% in size
AMA1 RON2 block: qHTS for Inhibitors of AMA1-RON; Towards Development of Antimalarial Drug Lead: Primary Screen. AlphaScreen AMA1-biotinylated RON2 peptide binding. Potency, µM (highest dose often 58.2 µM), hits mostly inhibitors. actives 0.2% (n = 360,000). AID 720542, 2013; note: nearly all actives have a fitted effect of over 45% in size
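AMA1 (3D7) with his tag at 25 nM final met compounds first, then biotinylated RON2 peptide at 25 nM; detection used donor plus acceptor beads, 10 µg/mL apiece, read by AlphaScreen after 30 min at room temperature.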
AmpC no deterg: qHTS Inhibitors of AmpC Beta-Lactamase (assay without detergent); P00811; AmpC nitrocefin hydrolysis, absorbance 480 nm, 0.0001% Triton; Potency, µM (doses to about 57.1 µM), most hits filed as inhibitors; actives 0.52% (n = 330,000); AID 485341, 2010; note: nearly all actives have a fitted effect of over 20% in size
Target sequence (P00811 whole entry, looked up): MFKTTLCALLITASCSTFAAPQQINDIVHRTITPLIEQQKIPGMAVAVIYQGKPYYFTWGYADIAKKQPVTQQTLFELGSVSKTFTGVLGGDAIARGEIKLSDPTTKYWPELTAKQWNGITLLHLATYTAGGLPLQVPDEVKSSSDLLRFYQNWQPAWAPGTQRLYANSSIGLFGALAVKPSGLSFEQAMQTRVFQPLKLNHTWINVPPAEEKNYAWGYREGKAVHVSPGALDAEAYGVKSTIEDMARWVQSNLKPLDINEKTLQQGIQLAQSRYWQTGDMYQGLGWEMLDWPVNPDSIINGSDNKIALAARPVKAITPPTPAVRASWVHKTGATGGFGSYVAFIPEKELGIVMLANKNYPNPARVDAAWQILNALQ
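AmpC (5.3 nM in the dispensed reagent) in 20 mM phosphate pH 7.0 with 0.01% (detergent screen) or 0.0001% Triton X-100 was preincubated with compounds for 15 min at room temperature. Nitrocefin was then added from an 800 uM solution, and hydrolysis was followed at 480 nm.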
NS1 inh: qHTS Assay for Inhibitors of Influenza NS1 Protein Function; Potency, µM (titrated, usually from 46.1 µM); actives 0.4% (n = 270,000); calls by dose curve; note: actives are rising curves; nearly all actives have a fitted effect of over 50% in size
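Compounds were scored for reversing the slow growth caused by influenza A NS1 in S. cerevisiae, measured by optical density at 600 nm. Assay medium contained 2% galactose at pH 6.0; NS1-free yeast of the same strain were the positive control.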
AmpC inh detg: qHTS Inhibitors of AmpC Beta-Lactamase (assay with detergent). P00811. Potency, µM (doses to about 114 µM), actives largely listed as inhibitors. actives 0.041% (n = 370,000). AmpC hydrolysis of nitrocefin, absorbance 480 nm, 0.01% Triton; note: nearly all actives have a fitted effect of over 25% in size
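20 mM phosphate pH 7.0 + 0.01% (detergent screen) or 0.0001% Triton X-100; 5.3 nM AmpC reagent; cpd preinc 15 min RT; nitrocefin (800 uM stock) to start; A480 q20 s × 4 min; Activity was normalised to no-enzyme and no-compound control wells.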
Hits are given with their value. In the library only some 0.99% were active in any assay of this set; here they are far more common. Unless noted, calls come from the whole dose curve; as a rule, active = well fitted curve in the direction sought with a large enough effect; inconclusive = small, poorly fitted or top-dose-only effect, or another doubt; inactive = no such curve, though single readings can be large; an effect the other way counts as inactive or inconclusive.

COc1ccc(OC)c(CCNC(=O)Cn2sc3nc(C)cc(C)c3c2=O)c1 was read as SARS PLP yeast inactive, AmpC no deterg inconclusive, NS1 inh inconclusive and AmpC inh detg 50µM.
For Oc1cccc(/C=N/N(Cc2ccccc2)c2ccccc2)c1 the results were SARS PLP yeast inactive, AMA1 RON2 block inconclusive, AmpC no deterg inactive and AmpC inh detg inactive.
For COc1ccc(C2/C=C\CN(Cc3ccc(N(C)C)cc3)CC(=O)N2Cc2ccc(F)cc2)cc1 (stereo not given) the results were SARS PLP yeast inactive, AMA1 RON2 block 15.8µM, AmpC no deterg inactive, NS1 inh inactive and AmpC inh detg inactive.
For CCOC(=O)c1cc2c(ccn2C)n1CC(=O)N1CCN(c2ccccc2)CC1 the results were SARS PLP yeast inactive, AMA1 RON2 block inactive, AmpC no deterg inactive, NS1 inh inconclusive and AmpC inh detg 32µM.
`COc1ccc(-c2nc3ccccc3s2)cc1NC(=O)c1cccc(F)c1` gave AmpC inh detg inactive.
Screening Cc1csc(N)n1 returned SARS PLP yeast inactive, AMA1 RON2 block inactive, AmpC no deterg inactive, NS1 inh inactive and AmpC inh detg inactive.
For O=C(NCP(=O)(O)O)c1cccnc1 the results were NS1 inh inactive.
For NNC(=O)c1nn(-c2ccccc2)cc1O the results were SARS PLP yeast 10µM, AmpC no deterg inactive, NS1 inh inactive and AmpC inh detg inactive.
For Cn1cc(Cl)c(C(=O)Nc2cccc(Cl)c2Cl)n1 the results were SARS PLP yeast inactive, AMA1 RON2 block inactive, AmpC no deterg 7.1µM, NS1 inh inactive and AmpC inh detg inactive.
`Oc1ccc(/C=N/N(Cc2ccccc2)c2ccccc2)c(O)c1O` gave SARS PLP yeast inactive, AMA1 RON2 block inactive, AmpC no deterg 18µM and AmpC inh detg inactive.
Screening Cc1cc(NS(=O)(=O)c2ccc(NC(=O)c3oc4ccccc4c3C)cc2)no1 returned SARS PLP yeast inconclusive, AMA1 RON2 block 30µM, AmpC no deterg inconclusive, NS1 inh inactive and AmpC inh detg inactive.
Screening O=C(Cn1ccc2cc(S(=O)(=O)N3CCCCCC3)ccc21)NCCc1ccccc1Cl returned AmpC inh detg inactive.
`COc1ccc(OC)c(NC(=O)CSc2ncc3c(n2)-c2ccccc2N(C)S3(=O)=O)c1` gave AmpC inh detg inactive.
For N#CCC(=O)c1ccccc1Oc1ccc(Cl)cc1 the results were SARS PLP yeast inactive, AMA1 RON2 block inactive, AmpC no deterg 4µM and AmpC inh detg inconclusive.
For CCOc1ccc(CCn2c3c(c(=O)[nH]c2=O)C(NC(=O)c2ccccc2)(C(F)(F)F)C(=O)N3)cc1OCC (stereo not given) the results were AmpC inh detg inactive.
`COc1cccc(CNc2ncnc3cc(OC)c(OC)cc23)c1` gave SARS PLP yeast inactive, AMA1 RON2 block inactive, AmpC no deterg 3.2µM, NS1 inh inactive and AmpC inh detg inactive.
Screening COc1ccccc1CNc1ccc(-c2nc(C(C)C)no2)cc1[N+](=O)[O-] returned AmpC inh detg inactive.
`CC1(C)SC(=S)N(/N=C/c2ccccc2O)C1N(O)C(=O)Nc1ccccc1` (stereo not given) gave SARS PLP yeast inactive, AMA1 RON2 block inactive, AmpC no deterg inactive, NS1 inh inactive and AmpC inh detg inactive.
COc1ccccc1N1CCN(/N=C/C=C/c2ccccc2[N+](=O)[O-])CC1 was read as SARS PLP yeast inactive, AMA1 RON2 block 5.6µM, AmpC no deterg inactive, NS1 inh inactive and AmpC inh detg inactive.
CCOc1ccccc1NC(=O)Cn1c(=O)n(Cc2ccc(OC)cc2)c(=O)c2oc3ccccc3c21 was read as AmpC inh detg inactive.
Screening CCc1nnc(NC(=O)CSc2sc3c(O)cc(=O)[nH]c3c2C#N)s1 returned SARS PLP yeast inactive, AMA1 RON2 block 10µM, AmpC no deterg inactive, NS1 inh inactive and AmpC inh detg inactive.
Screening COc1ccc(C(=O)Nc2ncc3c(n2)CC(C)CC3=O)cc1 (stereo not given) returned SARS PLP yeast inactive, AMA1 RON2 block inactive, AmpC no deterg inactive, NS1 inh inactive and AmpC inh detg inactive.
Screening COc1cccc(NC(=O)c2nc3nc(C)cc(C(F)F)n3n2)c1 returned SARS PLP yeast inactive, AMA1 RON2 block inactive, AmpC no deterg 45µM, NS1 inh inactive and AmpC inh detg inactive.
COc1ccccc1N=Nc1nc(-c2ccccc2)c(-c2ccccc2)[nH]1 was read as SARS PLP yeast inactive, AMA1 RON2 block 35µM, AmpC no deterg inconclusive, NS1 inh inactive and AmpC inh detg inactive.
Cc1ccc(S(=O)(=O)N2CCC(C(=O)N[C@@H](C)C(=O)Nc3ccc4c(c3)OCO4)CC2)cc1 was read as SARS PLP yeast inactive, AMA1 RON2 block inactive, AmpC no deterg inactive, NS1 inh inactive and AmpC inh detg 35µM.
For O=C(CCCOc1ccc(Br)cc1)Nc1ccc(S(=O)(=O)N2CCOCC2)cc1 the results were SARS PLP yeast inactive, AMA1 RON2 block inactive, AmpC no deterg inconclusive and AmpC inh detg inactive.
`O=[N+]([O-])c1cccc(C=NN2CCCCCC2)c1` gave AMA1 RON2 block 18µM.
`Cc1ccc(CSC2=Nc3ccccc3C3=NC(CCC(=O)N4CCN(c5ccccc5)CC4)C(=O)N23)cc1` (stereo not given) gave AmpC inh detg inactive.
`Cc1ccc(-c2nc(CS(=O)(=O)CC(=O)N3CCCCCC3)c(C)o2)cc1` gave SARS PLP yeast inactive, AMA1 RON2 block inactive, AmpC no deterg 6.3µM, NS1 inh inactive and AmpC inh detg inactive.
O=C(O)C1=NN(c2cc(Cl)c(S(=O)(=O)O)cc2Cl)C(=O)C1 was read as AMA1 RON2 block 2.8µM.
`COc1ccccc1/C=C/c1nc2ccccc2n1C(C)C` gave AmpC inh detg inactive.
For COc1ccc(C(CCN2CCCCC2)c2c(OC)cc(OC)c3c(-c4ccccc4)cc(=O)oc23)cc1 (stereo not given) the results were SARS PLP yeast inactive, AMA1 RON2 block inactive, AmpC no deterg inactive, NS1 inh inactive and AmpC inh detg inactive.
`COc1ccc(N2c3ccccc3CN(Cc3ccccc3)CC2Cc2cc(OC)c(OC)c(OC)c2)cc1` (stereo not given) gave AMA1 RON2 block 11µM.
